{"source": "PubChem BioAssay (NCATS)", "note": "Several values for one entry are separate records, joined by “and”; a condition that tells them apart may be missing. Equal values may be shown once. Inconclusive results are not listed. A number with no mark means an inactive call. Activity calls are given as the source filed them. Calls follow the shape of the dose curve; as a rule, active = well fitted cell-killing curve with a large enough effect; inconclusive = small, poorly fitted or top-dose-only effect, or effect the other way; inactive = no such curve, though single readings can be large or run the other way. Potency is read from the fitted curve at half-maximal effect.", "data": [{"test": "Viability qHTS for spleen associated tyrosine kinase inhibitor (SYKi) naive MV4-11 cells (AID 1963823); also: nearly all actives have a fitted effect of over 40% in size", "conditions": "MV4-11 AML viability, CellTiter-Glo luminescence, 72 h; series mostly up to 45 µM", "method_in_brief": "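Read-out: CellTiter-Glo luminescence. Exposure: 72 hr, 37 C, 5% CO2, 95% humidity. Cells: MV4-11 without SYK inhibitor history, 500/well, qHTS format.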", "values": [{"smiles": "Cn1c(=O)n(-c2ccc(C(C)(C)C#N)cc2)c2c3cc(-c4cnc5ccccc5c4)ccc3ncc21", "Potency": "0.027 µM (active)"}, {"smiles": "CCN(CC)Cc1ccc2cc(COC(=O)Nc3ccc(C(=O)NO)cc3)ccc2c1", "Potency": "291 nM (active) and 468 nM (active)"}, {"smiles": "CCCCCCCCCCCCc1ccc(S(=O)(=O)Nc2nncs2)cc1", "Potency": "16.4 µM (active)"}, {"smiles": "O=C(Nc1cn[nH]c1-c1nc2ccc(CN3CCOCC3)cc2[nH]1)NC1CC1", "Potency": "0.0259 µM (active)"}, {"smiles": "Cc1ccc2nc(NCCN)c3ncc(C)n3c2c1", "Potency": "2.31 µM (active)"}, {"smiles": "Cn1cc(C[C@@H](N)C(=O)O)c2ccccc21", "viability (% of control)": "69.9% [at 9.25 µM]"}, {"smiles": "COc1cc(C)c(Sc2cnc(NC(=O)c3ccc(CNC(C)C(C)(C)C)cc3)s2)cc1C(=O)N1CCN(C(C)=O)CC1", "note": "(stereo not given)", "Potency": "2.63 µM (active)"}, {"smiles": "Cc1ccn(-c2ccc(-c3ncco3)cc2)c(=O)c1-c1ccc2nc(N)ncc2c1", "Potency": "1.64 µM (active)"}, {"smiles": "C[C@@H]1C[C@H]2[C@@H]3CCC4=CC(=O)C=C[C@]4(C)[C@@]3(Cl)[C@@H](O)C[C@]2(C)[C@@]1(OC(=O)c1ccco1)C(=O)CCl", "Potency": "16.8 µM (active) and 8.33 µM (active)"}, {"smiles": "COCCNCCCn1c(C(=O)CF)c(-c2ccc(C)cc2)c2c(N)ncnc21", "Potency": "4.17 µM (active)"}, {"smiles": "COc1ncc(-c2ccc3c(Nc4cc(Oc5cc(F)cc(F)c5)cc(C(=O)O)c4)c(S(=O)(=O)NC4CC4)cnc3c2)c(OC)n1", "Potency": "inactive"}, {"smiles": "CC(C)(C)C(=O)OCOP(=O)(COCCn1cnc2c(N)ncnc21)OCOC(=O)C(C)(C)C", "Potency": "944 nM (active) and 372 nM (active)"}, {"smiles": "C=CC(=O)Nc1cccc(Oc2nc(Nc3ccc(N4CCN(C)CC4)cc3)ncc2Cl)c1", "Potency": "0.206 µM (active)"}, {"smiles": "O=C(c1ccc(F)cc1)C1CCN(CCn2c(=O)[nH]c3ccccc3c2=O)CC1", "Potency": "inactive"}, {"smiles": "NS(=O)(=O)c1ccc(Nc2nc(OCC3CCCCC3)c3[nH]cnc3n2)cc1", "Potency": "0.58 µM (active)"}, {"smiles": "Cc1cnc(NC(=O)Nc2cc(Br)c(C)cc2OC[C@@H]2CNCCO2)cn1", "Potency": "1.32 µM (active)"}, {"smiles": "Cc1ccc(C(=O)Nc2cccc(C(F)(F)F)c2)cc1Nc1nc(-c2cccnc2)nc2c1cnn2C", "Potency": "8.33 µM (active)"}, {"smiles": "NCCc1ccc(O)c(O)c1", "Potency": "20.9 µM (active)"}, {"smiles": "COc1cc2ncnc(-n3nc(-c4ccccn4)nc3N)c2cc1OC", "Potency": "796 nM (active) and 1.48 µM (active)"}, {"smiles": "CC(C)c1ccc2c(c1)c(SC(C)(C)C)c(CC(C)(C)C(=O)O)n2Cc1ccc(Cl)cc1", "Potency": "16.6 µM (active)"}, {"smiles": "CCN(CCO)CCCOc1ccc2c(Nc3cc(CC(=O)Nc4cccc(F)c4)[nH]n3)ncnc2c1", "Potency": "0.0411 µM (active)"}, {"smiles": "Clc1ccccc1C(c1ccccc1)(c1ccccc1)n1ccnc1", "Potency": "5.25 µM (active)"}, {"smiles": "CN[C@@H](C)[C@H]1[C@H](O)C[C@@]2(C)[C@@H]3CC[C@H]4C(C)(C)[C@@H](NC)CC[C@@]45C[C@@]35CC[C@]12C", "viability (% of control)": "79.2% [at 9.25 µM]"}, {"smiles": "CCC(c1ccc(O)cc1)C(CC)c1ccc(O)cc1", "note": "(stereo not given)", "Potency": "20.9 µM (active)"}, {"smiles": "Cc1ccc(C(=O)c2cc(O)c(O)c([N+](=O)[O-])c2)cc1", "Potency": "20.9 µM (active)"}, {"smiles": "CCOC(=O)[C@@H](N)CCC(=O)N[C@@H](CSCc1ccccc1)C(=O)N[C@@H](C(=O)OCC)c1ccccc1", "Potency": "5.9 µM (active)"}, {"smiles": "CC(C)(C)c1cc(C(C)(C)C)c(NC(=O)c2c[nH]c3ccccc3c2=O)cc1O", "Potency": "11.8 µM (active)"}, {"smiles": "NC(=O)NO", "Potency": "inactive"}, {"smiles": "Nc1ccccc1NC(=O)c1ccc(CNC(=O)OCc2cccnc2)cc1", "Potency": "651 nM (active) and 742 nM (active)"}, {"smiles": "COc1cccc(OC)c1-c1cc(C(=O)NC2(C(=O)O)C3CC4CC(C3)CC2C4)nn1-c1ccnc2cc(Cl)ccc12", "note": "(stereo not given)", "Potency": "9.34 µM (active)"}, {"smiles": "Cc1cn(CCN2CCN(c3ccccc3-c3cc(C#N)cc(C(=O)NCCCN4CCCC4)c3)CC2)c2ccccc12", "Potency": "3.72 µM (active)"}, {"smiles": "CCCCCN(CCC12CC3CC(CC(C3)C1)C2)C(=O)NCCCc1ccncc1", "Potency": "8.33 µM (active)"}, {"smiles": "COC(=O)N[C@H](C(=O)N[C@@H](Cc1ccccc1)[C@@H](O)CN(Cc1ccc(-c2ccccn2)cc1)NC(=O)[C@@H](NC(=O)OC)C(C)(C)C)C(C)(C)C", "Potency": "inactive"}, {"smiles": "Nc1c2c(nc3ccccc13)CCCC2", "Potency": "inactive"}, {"smiles": "NS(=O)(=O)c1cccc2c1C(=O)c1cccc(O)c1C2=O", "Potency": "0.525 µM (active)"}]}]}
